Source: PubChem (Center for Chemical Genomics, University of Michigan)
CDC25B CDK2 inh = primary biochemical HTRF screen for blockers of M-phase inducer phosphatase 2 binding to CDK2/cyclin A | P30305+P24941 | HTRF CDC25B-CDK2/CyclinA binding, anti-His/anti-Flag; hits give high values | z-score (test concentration not listed) | 94,000 compounds, 0.72% hits; in the data active means z-score above about 3.2
TAR Tat displ = TAR RNA-Tat peptide displacers, HIV-1, primary screen, biochemical, FRET, FAM/TAMRA-labeled Tat | HIV-1 TAR RNA, Tat peptide displacement FRET; hits give high values | z-score (test concentration not listed) | 100,000 compounds, 0.6% hits; active means z-score of 3 or more in at least 2 runs
Each line names hits and unclear results; the compound was inactive in the other large screens. Rows were chosen to be rich in hits. Some 0.86% of all compounds tested hit in one or more screens of this group.

FC(F)(F)C(=C(N=C(Cl)SOCc1ccccc1)C(F)(F)C(F)(F)F)C(F)(F)F	none (no result: TAR Tat displ)
O=C(O)c1cccc2cccc(C(=O)O)c12	none (no result: TAR Tat displ)
Cc1nc2ccc(Cl)cn2c(=O)c1NC(=O)c1ccccc1	none (no result: CDC25B CDK2 inh)
CCOC(=O)CN1CSC2=C(C#N)C(c3ccc(Cl)cc3)CC(=O)N2C1 (stereo not drawn)	CDC25B CDK2 inh 3.76
CCn1c[n+](CC(O)COc2ccccc2)c2cc(C)c(C)cc21 (stereo not drawn)	CDC25B CDK2 inh 16
COc1ccc(C2Oc3c(OC)cccc3C3CC(c4cccs4)=NN32)cc1 (stereo not drawn)	none (no result: TAR Tat displ)
CCOC(=O)c1cnc(SC)nc1NC(=O)Nc1cc(C)ccc1C	none (no result: CDC25B CDK2 inh)
CC1(C(=O)NC2CCCCC2)Cn2c(cc3occc32)C(=O)N1CCN1CCOCC1 (stereo not drawn)	TAR Tat displ 4 (no result: CDC25B CDK2 inh)
O=C(Nc1ccc2snnc2c1)NC1CC1	CDC25B CDK2 inh 11.1
COc1ccc(N2CSC3=C(C#N)C(c4c(F)cccc4Cl)CC(=O)N3C2)c(OC)c1 (stereo not drawn)	none
CCOc1ccc2nc(NC(=O)Nc3cc(Cl)c(OC)cc3OC)sc2c1	none
Cn1c(=O)c2c3nc4ccccc4cc3c(=O)n(C)c2n(C)c1=O	CDC25B CDK2 inh 20 (no result: TAR Tat displ)
COc1ccc2c(c1OC)C(=O)O[C@@H]2[C@H]1c2c(cc3c(c2OC)OCO3)CCN1C	none
C(=C\c1nn2c(-c3ccncc3)nnc2s1)/c1ccco1	TAR Tat displ 26
CSc1ccc(C2CC(=O)N3CN(Cc4ccco4)CSC3=C2C#N)cc1 (stereo not drawn)	none
Cc1ccc(S(=O)(=O)Nc2ccc(-c3cn4cccc(C)c4n3)cc2)cc1C	none
CCSCCOC(=O)C1=C(C)NC2=C(C(=O)CCC2)C1c1ccccc1OCc1ccccc1 (stereo not drawn)	none
CO/N=C(/C(=O)N[C@@H]1C(=O)N2C(C(=O)O)=C(COC(C)=O)CS[C@H]12)c1csc(N)n1	none (no result: CDC25B CDK2 inh)
O=C1CC(c2ccco2)Cc2[nH]c(=O)c(-c3nc(-c4cccc(Cl)c4)cs3)cc21 (stereo not drawn)	none
COc1cc2nc(N3CCCN(C)CC3)nc(NC3CCN(Cc4ccccc4)CC3)c2cc1OC	TAR Tat displ 5.11
Cc1ccc2cc(NC(=O)C3CC(=O)N(Cc4ccc(F)cc4)C3)ccc2n1 (stereo not drawn)	CDC25B CDK2 inh 6.57 (no result: TAR Tat displ)
Cc1nc(-c2ccc(C)c(S(=O)(=O)Nc3cccc(C)c3C)c2)cs1	none (no result: CDC25B CDK2 inh)
COc1ccc(Nc2cc(N3CCN(C)CC3)c3noc4c3c2C(=O)c2ccccc2-4)cc1	CDC25B CDK2 inh 7.54
CCOC(=O)c1cccc(-n2nnc3c(sc4nc(C)c(C)cc43)c2=O)c1	none
Cn1c(=O)c2cc(C(=O)NCCCN3CCCC3)sc2c2ccccc21	none
c1cnc2sc(N3CCC4(CC3)OCCO4)nc2c1	none (no result: TAR Tat displ)
O=C(C1CCN(c2ccc3cc(S(=O)(=O)N4CCCCC4)ccc3n2)CC1)N1CCCC1	none (no result: CDC25B CDK2 inh)
Cc1csc(NC(=O)CSc2nnc(-c3cc4ccccc4o3)n2-c2ccccc2)n1	none (no result: CDC25B CDK2 inh)
O=C1c2ccccc2-c2onc3c(N4CCCC4)cc(NCCO)c1c23	none
Cc1ccc(C(CNC(=O)c2oc3ccc(Cl)cc3c2C)N2CCCCC2)o1 (stereo not drawn)	none
COCCCN1CCn2c(nc3cc(NC(=O)NC4CCCCC4)ccc32)C1	none
CCCC1=NN(c2ccc(Cl)cc2)C(=O)C1	CDC25B CDK2 inh 6.2
O=C(O)CCC(=O)NCC(=O)c1ccc(F)cc1	none (no result: TAR Tat displ)
Cc1cc(C)nc(Nc2nc(-c3ccc(O)c(O)c3)cs2)n1	TAR Tat displ 29
Cc1ccc2nc(NC(=O)CSc3nc(=O)n(CCN4CCOCC4)c4c3CCC4)sc2c1	none (no result: CDC25B CDK2 inh)
COc1ccc(OC)c2c(C)cc(N3CCN(S(=O)(=O)c4ccc(C)cc4)CC3)nc12	TAR Tat displ 7.8
CCn1c[n+](CC(O)COc2ccccc2)c2ccccc21 (stereo not drawn)	none
Cn1ncc2c(Nc3cccc(Cl)c3)nc(NCCc3ccccc3)nc21	none (no result: CDC25B CDK2 inh)
C=CC1=C(C(=O)O)N2C(=O)[C@@H](NC(=O)C(=NO)c3csc(N)n3)[C@H]2SC1	TAR Tat displ 33 (no result: CDC25B CDK2 inh)
CC1=C(C(=O)OCCOC(C)C)C(c2cccs2)C2=C(CC(c3cccs3)CC2=O)N1 (stereo not drawn)	none
CC1CCC(NC(=O)C2(C)Cn3c(cc4occc43)C(=O)N2C2CCC(C)CC2)CC1 (stereo not drawn)	TAR Tat displ 5.4 (no result: CDC25B CDK2 inh)
CC1(C)CC(=O)C2=C(C1)NC1=C(C(=O)c3ccccc31)C2c1cccs1 (stereo not drawn)	none
O=CC(C=Nc1ccc(Cl)cn1)[N+](=O)[O-] (stereo not drawn)	CDC25B CDK2 inh 4.3 (no result: TAR Tat displ)
O=C1Nc2ccc(S(=O)(=O)NCc3ccccc3)cc2C1=O	TAR Tat displ 6.2 (no result: CDC25B CDK2 inh)
Brc1ccc(-c2nc(N3CCCC3)c3ccccc3n2)cc1	none (no result: TAR Tat displ)
CCCCN(Cc1ccco1)C(=O)c1sc2nc3n(c(=O)c2c1C)CCCC3	none (no result: CDC25B CDK2 inh)
O=c1cc(-c2ccccc2)nc2nc(-c3ccco3)[nH]n12	TAR Tat displ 6.5
CCOC(=O)N1CCN(c2cc(NCC(=O)O)c3c4c(onc24)-c2ccccc2C3=O)CC1	CDC25B CDK2 inh 3.17
COCCNc1cc(N2CCCCC2)c2noc3c2c1C(=O)c1ccccc1-3	TAR Tat displ 8.06
CN(C)S(=O)(=O)N(CC(=O)N1CCc2ccccc2C1)c1ccccc1	TAR Tat displ 11
CCc1ccc(N2C(=O)C3N=NN(Cc4ccc(C)cc4)C3C2=O)cc1 (stereo not drawn)	none
Cc1[nH]cnc1CSCCNC(=O)C1=Cc2ccccc2OC1	none (no result: CDC25B CDK2 inh)
CCN(CC)c1cc2c(cc1F)c(=O)c(S(=O)(=O)c1ccccc1)cn2CC	none (no result: CDC25B CDK2 inh)
CCOc1ccc(S(=O)(=O)N2CCN(CCn3c(C(F)(F)F)nc4cccnc43)CC2)cc1	none (no result: CDC25B CDK2 inh)
O=C(OCc1cc(=O)n2nc(C3CC3)sc2n1)c1ccccc1Br	none (no result: CDC25B CDK2 inh)
Cc1ccc2c(c1)S/C(=C\c1sc3ccccc3[n+]1C)N2CCO	TAR Tat displ 7.9
Clc1cc2c(c3ncccc13)OCN(CCc1ccccc1)C2	none (no result: TAR Tat displ)
O=c1c(=S)[nH]ccn1-c1ccc2c(c1)OCCO2	none
Cc1ccc(NC(=O)CSc2nc(-c3ccc(Cl)cc3)nc3cc(=O)[nH]n23)cc1C	none (no result: CDC25B CDK2 inh)
O=C(O)c1cc(Br)cc(C(=O)O)c1Cl	none
CC1CC(C)CN(C(=O)CCS(=O)(=O)c2ccc3c(c2)n(C)c(=O)c(=O)n3C)C1 (stereo not drawn)	none
CCCCN(C)C(=O)C1CCN(c2nnc(-n3cccc3)s2)CC1	none
COc1cccc(C=Nc2ccccc2SCCC#N)c1O	CDC25B CDK2 inh 6.9 (no result: TAR Tat displ)
O=C(Nc1ccc(O)cc1)c1cccc(-n2cnnc2)n1	TAR Tat displ 12.4 (no result: CDC25B CDK2 inh)
CCOC(=O)C1CCN(c2cc(NCC(=O)O)c3c4c(onc24)-c2ccccc2C3=O)CC1	CDC25B CDK2 inh 5.89
Cc1cc(-c2ccc(C(C)C)c(S(=O)(=O)N3CC=C(c4ccccc4)CC3)c2)on1	none (no result: CDC25B CDK2 inh)
N#CC1=C2SCN(Cc3ccccc3)CN2C(=O)CC1c1ccc2c(c1)OCO2 (stereo not drawn)	CDC25B CDK2 inh 4.01
Cc1ccc(CNC(=O)Cn2nc(C)n3c(cc4occc43)c2=O)cc1	none
Cn1c(=O)c2c(-c3ccccc3Br)n(-c3ccc4[nH]c(=O)[nH]c4c3)cc2n(C)c1=O	CDC25B CDK2 inh 6.2
COc1ccc(Cl)cc1NC(=O)Cn1nc2c(cc1=O)CCC2	none
COc1ccc2c(c1)oc(=O)c1ccccc12	none
Nc1ccc(C(=O)O)cc1	none (no result: CDC25B CDK2 inh)
CCSc1nc2ccc(NC(=O)c3sc4nc(-c5ccncc5)ccc4c3N)cc2s1	none
